# Experimental data taken from PubChem BioAssay (NCATS).
# Records with an inconclusive call do not appear. Calls of active or inactive are those of the source. Calls come from the whole dose curve; as a rule, active = well fitted curve in the direction sought with a large enough effect; inconclusive = small, poorly fitted or top-dose-only effect, or another doubt; inactive = no such curve, though single readings can be large; an effect the other way counts as inactive or inconclusive.
# What was measured:
# [1] = qHTS Screen of the MIPE 4.0 Collection Against Ewings Sarcoma (TC71) (AID 1259253); note: nearly all actives have a fitted effect of over 40% in size; note: potency is the fitted concentration of half-maximal effect
# Summary of the method: (§1)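 Measured: ATP luminescence (CellTiter-Glo) 10 min after reagent addition, following 48 h drug treatment. Relative luciferase units converted to percent activity, with no-cell wells as full and DMSO wells as zero inhibition.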
# [2] = qHTS Screen of the MIPE 4.0 Collection Against Ewings Sarcoma (TC32) (AID 1259256); note: nearly all actives have a fitted effect of over 45% in size; note: potency is the fitted concentration of half-maximal effect
# Summary of the method: as §1
# [3] = Identifying Small Molecule Inhibitors of Pancreatic Cancer Stem Cells (SN12C, Adherent) (AID 1259358);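 note: cell survival measured after 48 h of compound exposure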; note: potency is the fitted concentration of half-maximal effect
# Summary of the method: (§2)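 After a 4 h attachment period, compounds were pinned into wells and cultures held 48 h under standard incubator conditions. Viability was then measured as CellTiter-Glo luminescence following 10 min at room temperature.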
# [4] = Identifying Small Molecule Inhibitors of Pancreatic Cancer Stem Cells (SN12C, Spheroid) (AID 1259360); conditions: Potency: SN12C spheroid viability; note: potency is the fitted concentration of half-maximal effect
# Summary of the method: (§3)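 Spheroids grown 14 days in stem cell media on hydrogel-coated nonadherent plates; 2D lines seeded directly. Compounds added after 4 h attachment, 48 h at 37C, 5% CO2; CellTiter-Glo luminescence normalized to DMSO (no inhibition) and no-cell wells (full inhibition).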
# [5] = Identifying Small Molecule Inhibitors of Pancreatic Cancer Stem Cells (Panc1, Adherent) (AID 1259362); conditions: Potency: viability; note: potency is the fitted concentration of half-maximal effect
# Summary of the method: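 Viability is scored by CellTiter-Glo luminescence 48 h after dosing, expressed as percent activity against vehicle and no-cell references. Spheroid formats rely on cells cultured 14 days in stem cell media beforehand.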
# [6] = Identifying Small Molecule Inhibitors of Pancreatic Cancer Stem Cells (Panc1, Spheroid) (AID 1259359);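 note: compound exposure lasted 48 h before reading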; note: potency is the fitted concentration of half-maximal effect
# Summary of the method: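 Adherent (2D) versus sphere (3D) formats; spheres generated 14 d in SCM beforehand. Compound transferred by pin tool after 4 h, 48 h incubation, CellTiter-Glo endpoint.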
# [7] = Identifying Small Molecule Inhibitors of Pancreatic Cancer Stem Cells (A278, Adherent) (AID 1259361);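 note: viability read after 48 h compound exposure; nearly all actives have a fitted effect of over 35% in size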
# Summary of the method: as §2
# [8] = qHTS Screen of the MIPE 4.0 Collection Against Ewings Sarcoma (EW8) (AID 1259255); note: potency is the fitted concentration of half-maximal effect; nearly all actives have a fitted effect of over 35% in size
# Summary of the method: as §1
# [9] = qHTS assay to identify small molecule inhibitors of chordoma cells - UCH-1 (AID 1259355); note: nearly all actives have a fitted effect of over 55% in size
# Summary of the method: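 A 48hr growth-inhibition format: each drug tested at 15 concentrations together with added auranofin, camptothecin, doxorubicin, rubitecan and topotecan, with cell viability quantified as CellTiter-Glo luminescence.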
# [10] = Identifying Small Molecule Inhibitors of Pancreatic Cancer Stem Cells (A2780, Spheroid) (AID 1259357); conditions: Potency: A2780 spheroid viability;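 note: spheroids pre-formed over 14 days in stem cell medium on hydrogel; compound exposure lasted 48 h before the ATP luminescence read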
# Summary of the method: as §3
structure (smiles),measurement,setting,value
CCC[C@H](N[C@@H](C)C(=O)N1[C@@H]2CCCC[C@H]2C[C@H]1C(=O)O)C(=O)OCC,Potency,[1],14.8 µM (active)
same,Potency,[2],inactive
CC[C@H](C)n1cc(C)c2c(C(=O)NCc3c(C)cc(C)[nH]c3=O)cc(-c3ccc(N4CCNCC4)nc3)cc21,Potency,[1],11.8 µM (active)
same,Potency,[2],18.7 µM (active)
CCOC(=O)[C@@H](N)CCC(=O)N[C@@H](CSCc1ccccc1)C(=O)N[C@@H](C(=O)OCC)c1ccccc1,Potency,[1],inactive
same,Potency,[3],inactive
same,Potency,[4],inactive
same,Potency,[5],inactive
CCNC(=O)c1noc(-c2cc(C(C)C)c(O)cc2O)c1-c1ccc(CN2CCOCC2)cc1,Potency,[1],0.118 µM (active)
same,Potency,[2],0.059 µM (active)
same,Potency,[3],0.0105 µM (active)
same,Potency,[6],inactive
same,Potency,[4],0.0074 µM (active)
same,IC50 (viability decrease),[7],0.0037 µM (active)
COc1ccc(CCN(C)CCCOc2ccc(S(=O)(=O)c3[nH]c4ccccc4c3C(C)C)cc2)cc1OC,Potency,[1],inactive
same,Potency,[5],26.4 µM (active)
O=C(CC12CC3CC(CC(C3)C1)C2)Nc1cccc2nc(NCCNCCO)ccc12,Potency,[1],7.43 µM (active)
same,Potency,[2],13.2 µM (active)
CC(C)(C)c1nc(-c2cccc(NS(=O)(=O)c3c(F)cccc3F)c2F)c(-c2ccnc(N)n2)s1,Potency,[8],18.7 µM (active)
COc1cc2c(cc1OC)CC(=O)N(CCCN(C)C[C@H]1Cc3cc(OC)c(OC)cc31)CC2,Potency,[1],16.6 µM (active)
same,outcome,[9],inactive
same,Potency,[3],inactive
same,Potency,[4],inactive
same,IC50 (viability decrease),[7],inactive
same,Potency,[5],inactive
CCc1cc(-c2n[nH]c(C)c2-c2ccc3c(c2)OCCO3)c(O)cc1O,Potency,[1],8.33 µM (active)
same,Potency,[2],4.18 µM (active)
O=C1Nc2ccc(I)cc2C1=Cc1cc(Br)c(O)c(Br)c1,Potency,[1],18.7 µM (active)
same,Potency,[2],20.9 µM (active)
Cc1cccc(Nc2nc(N[C@@H]3CCCC[C@H]3N)ncc2C(N)=O)c1,Potency,[1],18.7 µM (active)
same,Potency,[10],inactive
same,Potency,[3],18.7 µM (active)
same,Potency,[4],inactive
same,Potency,[5],26.4 µM (active)
CCOC(=O)N1CCN([N+]([O-])=NOc2cc(ON=[N+]([O-])N3CCN(C(=O)OCC)CC3)c([N+](=O)[O-])cc2[N+](=O)[O-])CC1,Potency,[1],inactive
same,Potency,[2],4.18 µM (active)
CCC(=O)N1CCN(c2ccc(-n3c(=O)ccc4cnc5ccc(-c6cnc7ccccc7c6)cc5c43)cc2C(F)(F)F)CC1,Potency,[1],0.0296 µM (active)
same,Potency,[2],0.0105 µM (active)
same,Potency,[3],0.0372 µM (active)
same,Potency,[4],0.0526 µM (active)
Cn1c(=O)c(-c2c(Cl)cccc2Cl)cc2cnc(Nc3cccc(C(=O)O)c3)nc21,Potency,[1],inactive
same,Potency,[2],inactive
CN1CCN2c3ncccc3Cc3ccccc3C2C1 (stereo unspecified),Potency,[1],inactive
same,Potency,[2],inactive
same,outcome,[9],inactive
Cc1ccc(NC(=O)Nc2cc(C(F)(F)F)ccc2F)cc1Nc1ccc2c(c1)NC(=O)C2=Cc1ccc[nH]1,Potency,[1],26.4 µM (active)
same,Potency,[2],26.4 µM (active)
Cc1ccc(C(=O)N(CCCN)[C@@H](c2nc3cc(Cl)ccc3c(=O)n2Cc2ccccc2)C(C)C)cc1,Potency,[1],0.0019 µM (active)
same,Potency,[2],inactive
same,Potency,[6],0.003 µM (active)
same,IC50 (viability decrease),[7],0.0047 µM (active)
CS(=O)(=O)c1ccc(C2=C(c3ccccc3)C(=O)OC2)cc1,Potency,[1],18.7 µM (active)
same,outcome,[9],inactive
CCC[C@H](Nc1nc(-c2ccc(NC(=O)NCC)c(OC)c2)ncc1C)c1cccnc1,Potency,[1],0.0093 µM (active)
same,Potency,[2],inactive
Cc1ccc(NC(=O)c2cccc(N(C)C)c2)cc1NC(=O)c1ccc(O)cc1,Potency,[1],0.526 µM (active)
same,Potency,[2],1.05 µM (active)
N=C1SC(=Cc2ccc(-c3ccc4c(c3)C(=O)NC4=O)o2)C(=O)N1c1ccc(Br)cc1,Potency,[1],20.9 µM (active)
same,Potency,[2],18.7 µM (active)
CCCCn1c(=O)n(Cc2ccccc2F)c(=O)c2[nH]c(Cc3ccc(NC(C)=O)cc3)nc21,Potency,[1],20.9 µM (active)
same,Potency,[2],inactive
same,IC50 (viability decrease),[7],13.2 µM (active)
CC(=O)NCCC(=O)N[C@@H](CCC(N)=O)C(=O)N[C@@H](CO)C(=O)N[C@@H](CCC(N)=O)C(=O)N[C@@H](CCC(N)=O)C(=O)N[C@H](C(=O)N[C@@H](Cc1ccccc1)C(=O)N[C@]1(C)CCCCCCC=CCCC[C@@](C)(C(=O)N[C@@H](CCC(N)=O)C(=O)N[C@@H](CC(N)=O)C(N)=O)NC(=O)[C@H](CC(C)C)NC(=O)[C@H](CC(C)C)NC(=O)[C@@H](CCCNC(=N)N)NC(=O)[C@H](Cc2c[nH]c3ccccc23)NC(=O)[C@H](CC(C)C)NC(=O)[C@H](CC(N)=O)NC1=O)[C@H](C)O,Potency,[1],20.9 µM (active)
same,Potency,[10],inactive
same,Potency,[3],inactive
same,Potency,[4],inactive
same,Potency,[5],inactive
Cc1nn(Cc2ccccc2Cl)c(C)c1CN(C)CC(O)COc1ccc(Cl)cc1 (stereo unspecified),Potency,[1],23.5 µM (active)
same,Potency,[2],23.5 µM (active)
same,Potency,[3],inactive
same,Potency,[4],inactive
